About 20 (0.9%) of roughly 2,300 compounds were called active.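 How the source made its calls: active means mean activation across replicates above 26.72%, the hit cutoff set for this confirmation screen; inactive means the rest.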 Many of the other results were omitted from the sample, so actives are more common in it than they were.

For this test, the target named is G-protein coupled receptor 151 (Homo sapiens) (UniProt Q8TDV0). The test can be described thus: GPR151 activators, triplicate retest, confirmation, cell-based, PathHunter beta-arrestin, luminescence, set 2 (AID 1508608).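 Further: 0% = plate median of compound wells and 100% = EA reagent high control.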 As to conditions: GPR151 PathHunter beta-arrestin cells, 90 min, at 11.2 µM, stronger effect = higher value, 100% = signal from added EA reagent.
G-protein coupled receptor 151 (Homo sapiens), sequence (Q8TDV0 whole entry, looked up): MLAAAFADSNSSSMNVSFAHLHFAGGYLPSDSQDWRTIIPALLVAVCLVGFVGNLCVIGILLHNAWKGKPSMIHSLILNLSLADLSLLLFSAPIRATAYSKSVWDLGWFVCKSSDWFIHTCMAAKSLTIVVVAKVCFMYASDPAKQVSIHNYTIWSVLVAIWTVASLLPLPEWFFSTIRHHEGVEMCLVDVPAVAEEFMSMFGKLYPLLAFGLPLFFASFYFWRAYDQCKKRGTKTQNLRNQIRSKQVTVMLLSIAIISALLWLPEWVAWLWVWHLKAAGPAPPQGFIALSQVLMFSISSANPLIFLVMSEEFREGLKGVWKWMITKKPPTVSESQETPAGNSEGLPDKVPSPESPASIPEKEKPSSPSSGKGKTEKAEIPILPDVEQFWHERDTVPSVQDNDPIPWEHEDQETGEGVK
On to `COc1ccccc1C(=O)NC(C)C(c1cccs1)N1CCOCC1` (stereo not drawn), for which the activation was -5.85% (inactive).
Then `Cc1ccc(O)c(NC(=O)COCc2cc(-c3ccc(F)cc3)on2)c1`, with -1.43% (inactive).
`Cc1ccc(-c2[nH]c(=S)[nH]c(=O)c2C#N)cc1`: the activation is -2.95% (inactive).
Then `CSc1ncc(Cl)c(C(=O)Nc2nc3ccc(S(C)(=O)=O)cc3s2)n1`, with -3.08% (inactive).
As for `CN1CCN(c2cc(-c3cn[nH]c3)ccc2NC(=O)Cc2cccc(Cl)c2)CC1`, the activation is 35.5% (active).
Then `COc1cc(Nc2ccnc(Nc3ccc(N4CCOCC4)cc3)n2)cc(OC)c1OC`, with 4.44% (inactive).
Then `CC(C)CC(NC(=O)C(C)NC(=O)CNC(=O)C(NC=O)C(C)C)C(=O)NC(C)C(=O)NC(C(=O)NC(C(=O)NC(C(=O)NC(Cc1c[nH]c2ccccc12)C(=O)NC(CC(C)C)C(=O)NC(Cc1c[nH]c2ccccc12)C(=O)NC(CC(C)C)C(=O)NC(Cc1c[nH]c2ccccc12)C(=O)NC(CC(C)C)C(=O)NC(Cc1c[nH]c2ccccc12)C(=O)NCCO)C(C)C)C(C)C)C(C)C` (stereo not drawn), with 101% (active); and `COc1ccc(-c2nc(Nc3ccc(C)c(Cl)c3)c3ccccc3n2)cc1OC`, with 12.1% (inactive).
As to `Cc1nn(-c2ccccc2)c(Cl)c1/C=N\O`, the activation is 1.25% (inactive).
With `O=C1C2CCCN2C(c2ccco2)N1c1ccc(F)cc1` (stereo not drawn), the activation was 2.43% (inactive).
For the compound `CCN(CC(=O)N1CCCCC1)S(=O)(=O)c1ccc(Cl)cc1`, the activation is -5.3% (inactive).
`CC(C)[C@@H]1NC(=O)[C@@H]2C[C@H](NCc3cn(C)nc3-c3ccccc3)CN2C1=O`: the activation was -1.25% (inactive).
`CC(=O)NCC(=O)N1CCC(c2nc(-c3ccncc3)ncc2-c2cccc(C)c2)CC1`: the activation is 0.35% (inactive).
With `Cc1nnc(Nc2cccc(F)c2)[nH]c1=O`, the activation was -3.86% (inactive).
Consider `COc1cc(NC(=O)c2nn3c(C(F)(F)F)cc(-c4ccco4)nc3c2Cl)c(OC)cc1Cl`, for which the activation was -0.24% (inactive).
For `CCCCc1ccc(C2=N/C(=C\c3ccc(F)cc3)C(=O)N2c2ccc(Cl)cc2C)cc1`, the activation was -6.96% (inactive).
As for `CCC(C)NC(=O)c1cc2c(=O)oc3ccccc3c2s1` (stereo not drawn), the figure is 1.06% (inactive).
Turning to `Cc1noc(C)c1S(=O)(=O)N1CCC(C(=O)N2CCCCC2C)CC1` (stereo not drawn), the activation was -1.12% (inactive).
As to `O=C(NCCCN1CCCC1)C(=O)Nc1ccc2nc3n(c(=O)c2c1)CCCCC3`, the activation was -2.06% (inactive).
With `O=C1CSc2ccc(C(=O)N3CCc4ccccc4C3)cc2N1`, the activation is -0.36% (inactive).
Take `COc1ccc(NC(=O)C(C)N(c2ccc(Oc3ccccc3)cc2)S(C)(=O)=O)cc1` (stereo not drawn): the activation is 1.83% (inactive).
Then `CC(=O)c1ccc(N2C(=O)c3ccc(Oc4ccc([N+](=O)[O-])cc4[N+](=O)[O-])cc3C2=O)cc1`, with -8.73% (inactive); and `CCOc1ccc(C(=O)Nc2nc(-c3ccc(CC)cc3)cs2)cc1`, with 4.71% (inactive); and `Cn1ncc2c(NCCc3ccc(Cl)cc3Cl)ncnc21`, with 27.9% (active).
With `N#Cc1c(-c2ccccc2)cc(-c2cccs2)nc1SC1CCCCC1O` (stereo not drawn), the activation is 4.8% (inactive).
Turning to `Clc1nc(NCc2ccccc2)c2ncn(-c3ccccc3)c2n1`, the activation was -0.22% (inactive).
As for `S=c1[nH]nc(OCc2ccc(Cl)cc2Cl)n1-c1ccccc1`, the figure is -1.15% (inactive).
As for `FC(F)(F)c1nc(Nc2ccccc2Cl)sc1-c1ccccc1`, the figure is 4.88% (inactive); as for `O=C(NCCC12CC3CC(CC(C3)C1)C2)c1cc([N+](=O)[O-])ccc1N1CCOCC1`, 6.89% (inactive).
As for `O=c1c2sc3ccccc3c2n(CCN2CCOCC2)c(=O)n1Cc1ccccn1`, the figure is 1.89% (inactive); as for `COc1ccc(C)cc1NC(=O)c1sc2ncn(CC(=O)Nc3ccc(C)c(Cl)c3)c(=O)c2c1C`, -0.16% (inactive).
In the case of `Cc1ccc(C2=N/C(=C\c3cccc(C(F)(F)F)c3)C(=O)O2)cc1[N+](=O)[O-]`, the activation is 3.7% (inactive).
Take `CC(=O)Nc1ccc(NC(=O)c2sc3ccccc3c2Cl)cc1`: the activation was 1% (inactive).
With `CCC(=O)N1CCc2cc(S(=O)(=O)Nc3cccc(C)c3)ccc21`, the activation is -1.7% (inactive).
As for `CCC1Oc2ccccc2N(CC(=O)NC2CCCCCC2)C1=O` (stereo not drawn), the figure is -3.51% (inactive).
On to `COc1ccc(/C=C\C23N(Cc4ccccc4)C(=O)CN2c2ccccc2C3(C)C)cc1` (stereo not drawn), for which the activation is -0.33% (inactive).
Then `O=C1OC(c2ccc(Br)cc2)=N/C1=C\c1ccc(Br)cc1`, with 0.61% (inactive); and `CN(C)c1ccc(CNCCC2CCOC(C)(C)C2)cc1` (stereo not drawn), with 0.83% (inactive); and `CC(=O)n1nc(-c2ccco2)nc1SCc1ccccc1`, with 2.59% (inactive).
On to `Cc1ccc(NC(=O)c2ccccc2F)c(Br)c1`, for which the activation was -2.79% (inactive).
Turning to `COc1ccc(C(=O)N(c2ccc(C)cc2)S(=O)(=O)c2ccc(C)cc2)cc1OC`, the activation was 6.29% (inactive).
With `OCCC1CN(Cc2ccc3nonc3c2)CCN1Cc1ccc(F)c(F)c1` (stereo not drawn), the activation is 11.5% (inactive).
For the compound `CC(=O)Cc1nsc(Nc2ccc(C)c(Cl)c2)n1`, the activation was 3.54% (inactive).
Turning to `Cc1ccc(S(=O)(=O)N(CC(=O)N2CCOCC2)CC(=O)N2CCOCC2)cc1`, the activation is 7.51% (inactive).
As for `COc1ccccc1OCC(=O)n1nc(C)cc1C`, the figure is -1.85% (inactive); as for `CC(=O)NN1C(=O)c2ccc(Oc3ccc4c(c3)C(=O)N(NC(C)=O)C4=O)cc2C1=O`, 1.35% (inactive).
For `O=C(CCNS(=O)(=O)c1ccc2[nH]c(=O)ccc2c1)N1CCC(N2CCCCC2)CC1`, the activation is -4.32% (inactive).
Then `CC(=O)Oc1ccccc1N1C(=O)c2cccc([N+](=O)[O-])c2C1=O`, with 28.3% (active); and `CC1CCCN(C(=O)C(=O)N2CCCC(C)C2)C1` (stereo not drawn), with 3.28% (inactive); and `c1ccc(Oc2nc(NC3CC3)c3ncn(-c4ccsc4)c3n2)cc1`, with 38.7% (active).
As for `COc1ccc(CCNc2ccnc(Nc3ccc(N4CCOCC4)cc3)n2)cc1`, the figure is 28.5% (active); as for `CCC(C)NC(=O)c1ccc(-n2c(=S)[nH]c3ccccc3c2=O)cc1` (stereo not drawn), 7.03% (inactive); as for `COc1ccc(/C=N/NC(=O)COc2c(OC)cc([N+](=O)[O-])cc2[N+](=O)[O-])c(O)c1`, -9.14% (inactive).
As for `CC(=O)N1CCc2cc(Br)cc(S(=O)(=O)Nc3ccc(C)cc3C)c21`, the figure is -9.66% (inactive); as for `Nc1ccccc1-c1nnn(CC(=O)Nc2ccc(Cl)cc2)n1`, -3.19% (inactive).
With `Cc1ccc(-n2ncc3c(=O)n(CC(=O)Nc4cccc(Cl)c4)cnc32)cc1C`, the activation was -0.5% (inactive).
Turning to `Cc1ccccc1OCC(=O)Nc1ccc(N2C(=O)c3ccc([N+](=O)[O-])cc3C2=O)cc1`, the activation was 6.85% (inactive).
Then `CC(=O)C1C(c2cccc([N+](=O)[O-])c2)c2c(n[nH]c2C)CC1(C)O` (stereo not drawn), with 0.19% (inactive); and `C#CCOc1c(Br)cc(C=O)cc1OC`, with -0.43% (inactive).
Then `COc1ccc(-n2nc3c(c2NC(=O)c2c(F)cccc2F)CS(=O)(=O)C3)cc1`, with -1.16% (inactive).
As for `CCC(C)NC(=O)c1cc(=O)[nH]c2ccc(Br)cc12` (stereo not drawn), the figure is 88.5% (active); as for `CCC(C)NC(=O)C1CCN(S(=O)(=O)N2CCOCC2)CC1` (stereo not drawn), 7.37% (inactive).
Consider `N/C(=N\OC(=O)CCCN1C(=O)c2ccccc2C1=O)c1ccccn1`, for which the activation is 10.3% (inactive).
With `CC1=NN(c2ccccc2)C(=O)/C1=C\c1ccc([N+](=O)[O-])cc1`, the activation is -3.53% (inactive).
Take `O=C(CCC(=O)Nc1cc(C(F)(F)F)ccc1Cl)N/N=C\c1ccccc1O`: the activation was -2.79% (inactive).
Consider `CCOc1cc(OCC)cc(C(=O)Nc2ccc(Br)cn2)c1`, for which the activation is 8.34% (inactive).
Take `CCN(c1ccccc1)c1ncnc2c1cnn2-c1ccc(Cl)cc1`: the activation is 5.9% (inactive).
Regarding `CC(C)C[C@@H]1NC(=O)[C@H]2CN(Cc3cn(C)nc3-c3ccccc3)CCN2C1=O`, the activation is 3.84% (inactive).
As for `CC(=O)c1c(C)[nH]c(C(=O)N2CCCC(C)C2)c1C` (stereo not drawn), the activation was -1.56% (inactive).
For the compound `O=C(Nc1nc(-c2ccc(I)cc2)cs1)c1ccc(Cl)s1`, the activation is 4.72% (inactive).
As for `O=C(Nc1cc(C(F)(F)F)ccc1Cl)c1ccc(C(=O)C(=O)c2ccccc2)cc1`, the figure is -1.66% (inactive); as for `O=C(Nc1ccc(F)cc1)N1CCN(c2ccc3nnc(-c4ccc(F)cc4)n3n2)CC1`, -0.4% (inactive); as for `COc1ccc(CCNC(=O)/C=C\C(=O)O)cc1OC`, 1.57% (inactive).
Then `CCOC(=O)c1cnc2ccc(OCC)cc2c1Nc1ccccc1OC`, with 0.37% (inactive).
As for `COc1ccc(-c2nc(-c3ccc(NC(=O)c4ccc(Br)o4)cc3)no2)cc1OC`, the figure is 7.05% (inactive); as for `O=C(CCC(=O)Nc1ccc(F)cc1)N/N=C/c1cccc([N+](=O)[O-])c1`, 4.76% (inactive).
For `COc1ccc(CC2(C)OC(c3ccc(C)c([N+](=O)[O-])c3)=NN2C(C)=O)cc1` (stereo not drawn), the activation was -3.14% (inactive).
Turning to `CNc1nc2c(-c3ccc(Cl)cc3)nnn2c2ccccc12`, the activation is 16.9% (inactive).
Then `O=C(Nc1cc(Cl)ccc1Cl)c1ccccc1O`, with 26.9% (active); and `COC(=O)C1=C(C)NC(=O)NC1c1cc(OC)ccc1OC` (stereo not drawn), with 0.35% (inactive); and `Cc1ccc(-c2nc3ncccn3c2NC2CCCCC2)o1`, with -5.26% (inactive).
Then `CCCN(C(=O)Cc1nc(-c2ccc(OC)cc2)no1)c1ccccc1C`, with -0.07% (inactive).
In the case of `COc1ccc(C2C3=C(CCCC3=O)Nc3nc(SC)nn32)c(OC)c1` (stereo not drawn), the activation was 1.74% (inactive).
For the compound `CC1C(=O)Nc2ccc(S(=O)(=O)Nc3ccc(F)c(Cl)c3)cc2NC1=O` (stereo not drawn), the activation is 4.91% (inactive).
As for `Cn1c(=O)oc2cc(S(=O)(=O)N3CCCC(C(=O)N4CCOCC4)C3)ccc21` (stereo not drawn), the figure is 11.4% (inactive); as for `CCN(CC)S(=O)(=O)c1ccc(-c2csc(=Nc3ccccc3OC)n2CC)cc1`, 28.4% (active).
In the case of `COc1ccc(-c2cc3ccc(OC(C)C(=O)O)cc3oc2=O)cc1` (stereo not drawn), the activation was -10.8% (inactive).
Then `Cc1ccc(CN2CCN(Cc3ccc4cc(F)ccc4n3)CC2CCO)o1` (stereo not drawn), with 4.51% (inactive).

The record behind these values is PubChem BioAssay AID1508608 (The Scripps Research Institute Molecular Screening Center, 2020).
